# Most compounds without a hit are left out; they make up all but 7.3% or so of the library.
# FLuc counter: qHTS profiling assay for firefly luciferase inhibitor/activator using purifed enzyme and Km concentrations of substrates (counterscreen for miR-21 project); Luciferin 4-monooxygenase (Photinus pyralis), P08659; purified FLuc, Km substrates, luminescence inhibition; Potency, µM (highest dose often 57.5 µM), for the others: at the highest dose activity change, negative = inhibition, usual class: inhibitors; 360,000 tested, 6.9% active;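 further: plate controls were vehicle for no effect and reference inhibitor for full effect; nearly all actives have a fitted effect of over 55% in size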
# Target sequence (P08659 whole entry, looked up): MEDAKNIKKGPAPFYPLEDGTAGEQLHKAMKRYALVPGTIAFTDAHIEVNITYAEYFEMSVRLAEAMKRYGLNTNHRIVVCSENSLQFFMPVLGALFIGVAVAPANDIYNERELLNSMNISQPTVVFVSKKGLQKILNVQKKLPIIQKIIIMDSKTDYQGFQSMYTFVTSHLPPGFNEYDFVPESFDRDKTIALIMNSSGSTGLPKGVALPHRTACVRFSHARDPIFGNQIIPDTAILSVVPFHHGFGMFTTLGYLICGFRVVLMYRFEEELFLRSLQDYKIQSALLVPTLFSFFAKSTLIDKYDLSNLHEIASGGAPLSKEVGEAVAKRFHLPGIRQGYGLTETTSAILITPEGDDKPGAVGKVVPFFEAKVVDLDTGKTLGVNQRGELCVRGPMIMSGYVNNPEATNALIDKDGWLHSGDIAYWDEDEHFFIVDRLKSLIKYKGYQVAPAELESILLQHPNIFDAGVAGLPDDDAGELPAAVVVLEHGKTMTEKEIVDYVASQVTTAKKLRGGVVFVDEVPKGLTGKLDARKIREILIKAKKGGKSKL
#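 Purified P. pyralis luciferase (10nM final) with 10uM D-luciferin and 10uM ATP (Km levels) in 50mM Tris acetate pH 7.5, 10mM Mg acetate, 0.01% Tween-20, 0.05% BSA; qHTS 6-point titration, ~60 µM downward; luminescence read.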
# p53 reactivator: qHTS assay for re-activators of p53 using a Luc reporter; H1299 p53-A138V BP100-luciferase reporter, luminescence, 24 h; Potency, µM (top dose mostly 92.2 µM), for inactives: top-dose activity change, positive = activation, hits mostly activators; 320,000 tested, 0.063% active; further: % of control where 0% means no effect; nearly all actives have a fitted effect of over 45% in size
#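 p53-null H1299 cells stably carrying temperature-sensitive p53-A138V and a BP100-luciferase reporter were pinned with compounds (4-point, 1:5 series) and held 24 hrs at 37 deg C. Luminescence was read 10 min after detection reagent.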
# SMN2 splice enh: qHTS Assay for Enhancers of SMN2 Splice Variant Expression | 210,000 tested, 2.8% active | HEK293 SMN2-luciferase splicing reporter, luminescence, 30-36 h | Potency, µM (titrated, usually from 46.1 µM), without a hit: top-dose activity change, positive = activation, most hits filed as activators; further: % of control where 0% means no effect; nearly all actives have a fitted effect of over 55% in size
#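 qHTS luciferase splicing reporter: luminescence rises when SMN2 exon 7 is included in transfected HEK293 cells. Compound exposure lasted 30-36 h at 37C, with 4.5 mM final sodium butyrate as control, followed by a ONE-Glo read.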
# Rab9 prom act: qHTS Assay for Rab9 Promoter Activators | Huh7 Rab9 promoter-luciferase reporter, luminescence, 24 h | Potency, µM (titrated, usually from 9.22 µM), without a hit: top-dose activation, negative = inhibition, usual class: activators | 320,000 tested, 2.8% active; further: % of control where 0% means no effect; nearly all actives have a fitted effect of over 60% in size
#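 Huh7 cells stably carrying a Rab9 promoter-luciferase reporter, 1500 cells per well in OP-MEM I with 10% FBS, treated with compound 24 hours at 37C. Luciferase activity read by luminescence after 10 minutes with Amplite reagent.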
# ELG1 genotox: qHTS screen for small molecules that induce genotoxicity in human embryonic kidney (HEK293T) cells expressing luciferase-tagged ELG1. HEK293T ELG1-luciferase reporter, luminescence, 16 h. Potency, µM (highest dose often 46 µM), for the others: at the top dose activity change, positive = activation, actives largely listed as activators. 330,000 tested, 1.3% active; further: % of control where 0% means no effect; nearly all actives have a fitted effect of over 60% in size
#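 16 hr compound incubation (37 °C, 5% CO2) of HEK293T cells carrying luciferase-tagged ELG1; luciferase then measured by ONE-Glo luminescence after 30 min at RT.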
# NPC1 promoter act: qHTS Assay for NPC1 Promoter Activators. Huh7 NPC1 promoter luciferase reporter, 24 h. Potency, µM (titrated, usually from 9.22 µM), for the others: at the highest dose activation, most hits filed as activators. 320,000 tested, 2.4% active; further: % of control where 0% means no effect; nearly all actives have a fitted effect of over 60% in size
#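 Readout is luciferase luminescence, reflecting NPC1 promoter activation in stably transfected Huh7 cells after 24 h compound exposure at 37 °C in reduced-serum medium with 10% FBS.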
# Active calls of the source: *; ? = inconclusive; · = not tested or not shown; ! = repeats disagree; [ ] = dose if it differs, or a comment. The call rests on the fitted dose curve; in most records, active means well fitted curve in the direction sought with a large enough effect; inconclusive means small, poorly fitted or top-dose-only effect, or another doubt; inactive means no such curve, though single readings can be large; an effect the other way counts as inactive or inconclusive. Potency means the concentration at half of the fitted maximal effect.
SMILES,FLuc counter,p53 reactivator,SMN2 splice enh,Rab9 prom act,ELG1 genotox,NPC1 promoter act
Cc1cc(C)cc(NC(=O)COC(=O)CCCNC(=O)c2ccc(Cl)cc2)c1,12µM*,-10.3%,16.4%,-5.0%,-0.8%,-0.2%
Cc1cc(Nc2nc3ccccc3[nH]c2=O)n(-c2ccccc2)n1,1.8%,5.2%,12.6µM*,0.6%,20.6µM*,-0.3%
Fc1ccc(/C=N/NC2=Nc3cccc4cccc2c34)cc1,1.69µM*,45.9%,11.2µM*,1.58µM*,11.6µM*,1.58µM*
CCOC(=O)N1CCC(NC(=O)c2cnn(-c3ccc(OC)cc3)c2C2CCN(C(=O)OC(C)(C)C)CC2)CC1,-1.3%,·,·,·,·,·
COc1ccc(Oc2nnc(C)c3ccccc23)cc1,12µM*,29.2%,?,3.98µM*,?,2.51µM*
O=C(Cc1ccccc1)c1ccc(Cl)cc1,?,9.5%,·,-0.2%,4.3%,-1.8%
CC(=O)Nc1ccc(N=Cc2ccc(OCc3ccccc3)cc2)cc1,23.9µM*,?,?,0.3%,?,-2.5%
CSc1ccc(CCNC(=O)c2cc3cc4cc(C)ccc4nc3s2)cc1,6.0%,·,·,·,·,·
Cc1nn2c(-c3ccncc3)ccnc2c1Cl,-1.8%,-1.2%,-3.3%,-4.1%,7.0%,-4.8%
COc1ccc2c(c1)c1c(c(=O)n(-c3ccc(OC)c(OC)c3)c(=O)n1CC(=O)N1CCCC1)n2C,-5.2%,·,·,·,·,·
COC(=O)c1cccc(NC(=O)c2ccccc2)c1,?,3.9%,·,?,7.4%,23.6%
COC(=O)c1ccc(C2C=C(c3ccc(Cl)cc3)Nc3nc4ccccc4n32)cc1 (stereo not drawn),6.75µM*,·,·,·,·,·
Cc1c(Cl)cccc1NC(=O)Cn1nnc(-c2nc(-c3ccccc3)no2)c1N,-1.4%,·,·,·,·,·
COc1cccc(CNC(=O)c2c(C)oc3nc(C)nc(N4CCOCC4)c23)c1,6.4%,·,·,·,·,·
COc1ccc(OCc2cc(C(=O)NCCN3CCCc4ccccc43)no2)c(Cl)c1,23.9µM*,-4.2%,·,4.5%,-20.2%,23.9%
CC(C)Oc1ccc(C(=O)Nc2nnc3n2CCS3)cc1,10.7µM*,·,·,·,·,·
O=C(COc1ccc(NC(=O)c2ccccc2)cc1)c1ccccc1,2.13µM*,13.9%,·,14.7%,3.8%,?
COc1ccccc1NC(=O)n1ncc2c(C)cccc21,-6.9%,·,·,·,·,·
Cc1cc(C)cc(-n2c(C)cc(/C=N/NC(=O)CN(c3c(C)cccc3C)S(C)(=O)=O)c2C)c1,0.1%,1.2%,17.4%,-34.8%,-1.6%,-1.2%
O=C(O)c1ccc2ncsc2c1,?,2.2%,·,3.55µM*,14.2%,?
CCCC1(C)C(C#N)(C#N)C1(C#N)C#N,·,·,·,-43.9%[46.1 µM],·,-35.3%[46.1 µM]
O=C(Nc1ccc(Cl)c(Cl)c1)c1ccc(Cn2cc(Cl)cn2)cc1,19µM*,?,-87.0%,28.4%,6.5%,21.2%
COc1cc(Cl)c(C)cc1NC(=O)c1ccc2c(Cl)c3c(nc2c1)CCC3,-4.5%,·,?,·,·,·
CCOc1ccc(NC(=O)c2ccc(NC(=O)c3ccccc3Br)cc2)cc1,-14.8%,-4.9%,·,-1.4%,?,-0.7%
COc1ccc(Cl)cc1NC(=O)CSc1cn(CC(=O)N2CCCCCC2)c2ccccc12,-17.9%,·,·,·,·,·
SMILES,FLuc counter,p53 reactivator,SMN2 splice enh,Rab9 prom act,ELG1 genotox,NPC1 promoter act
Cc1c2cnn(CC(=O)NCc3ccc(F)cc3)c(=O)c2c(C)n1Cc1cccc(Cl)c1,-2.3%,·,-1.8%,·,·,·
CCOC(=O)c1cc(-c2cc(OC)c(OC)c(OC)c2)nc2c1c(=O)[nH]c(=O)n2Cc1ccccc1,2.0%,-1.1%,?,-10.6%,8.2µM*,-13.1%
COc1ncc2nc(-c3ccc(F)cc3)c(=O)n(CCC#N)c2n1,·,·,-2.8%,·,·,·
CCOc1ccc(CCNC(=O)CCCc2nnc3n(CCCOC)c(=O)c4sccc4n23)cc1,4.4%,·,·,·,·,·
Cc1ccc(-n2c(=O)c3sccc3n(Cc3cc(=O)n4ccccc4n3)c2=O)cc1F,-0.4%,?,4.7%,-0.9%,4.1%,-1.9%
Cc1ccsc1/C=N/Nc1ccc(F)cc1F,12µM*,16.6%,·,2.24µM*,?,?
COc1cc(C(=O)Nc2nnc(S(=O)(=O)N(C)c3ccccc3)s2)cc(OC)c1OC,-12.3%,·,·,·,·,·
COC(=O)c1sccc1S(=O)(=O)N(CC(=O)NCc1ccc(C)cc1)c1ccc(C)c(C)c1,-9.3%,·,·,·,·,·
CCC(=O)NC(=S)Nc1cccc(NC(=O)c2ccc(Cl)cc2Cl)c1,12µM*,-6.8%,-7.2%,-8.5%,-0.1%,-14.0%
COc1cc(-c2cc(=O)c3c(O)cc(O)cc3o2)ccc1O,15.1µM*,8.3%,·,21.6%,?,28.7%
CCOc1ccc(S(=O)(=O)NCC(c2ccc(N(C)C)cc2)N2CCCC2)cc1 (stereo not drawn),-3.1%,·,·,·,·,·
C/C(=N\NC(=O)c1ccc(O)cc1)c1ccc(N2CCOCC2)cc1,?,1.2%,·,4.5%,3.6%,9.2%
CCn1c(SCC(=O)c2ccc(O)c(O)c2)nnc1-c1ccccc1OC,-16.9%,14.2%,5.3%,-1.4%,0.4%,-1.4%
CCOc1ccc(CNC(=O)c2cc3oc4ccccc4c3n2C)cc1,-6.3%,-8.7%,25.1µM*,-1.3%,-9.1%,6.8%
Cc1ccccc1OCCC(=O)Nc1ccc(N2CCOCC2)cc1N1CCOCC1,5.1%,3.1%,·,-2.9%,-1.1%,-1.7%
CCCn1c(SCc2nc(-c3ccccc3OCC)no2)nnc1-c1ccc(Cl)cc1,-13.2%,·,-15.2%,·,·,·
COc1c(C(=O)Nc2nnc(C3CC3)s2)csc1Cl,?,14.3%,·,3.98µM*,?,4.47µM*
CCc1cccc(C)c1NC(=O)CCS(=O)(=O)c1ccc2c(c1)oc(=O)n2C,-6.8%,·,·,·,·,·
S=c1[nH]c2cc3ccccc3cc2[nH]1,4.78µM*,29.4%,·,3.4%,?,13.7%
Cc1ccc(N=Nc2c(C)[nH][nH]c2=O)c(C)c1,7.57µM*,?,16.4%,22.5%,?,3.1%
COc1ccc(-c2cc(OC(=O)c3ccccc3Cl)c3c(C)oc(C)c3c(=O)c2)cc1OC,-8.1%,·,4.8%,·,·,·
COC(=O)c1ccc(C(NC(=O)OCc2ccccc2)/C(=C/[C@@H](C)C(=O)N(C)C)c2cccnc2)cc1 (stereo partly drawn),·,·,-2.9%,·,·,·

# Assay outcomes as filed in PubChem BioAssay.
